In the library only some 1.8% were active in any assay of this set; here they are far more common.
TLR9-MyD88 inh: blocks human TLR9 binding to MyD88 | Q9NR96+Q99836 | CHO BLA complementation TLR9-MyD88, CCF4 FRET ratio | inhibition, % at 4.98 µM | 340,000 tested, 0.21% active | AID 504734;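 active = inhibition above the mean over all tested compounds plus 3 SD, cut at about 21% in these data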
NOD2 RIPK2 PPI: inhibitors of human NOD2-RIPK2 interaction; O43353; CHO BLA complementation NOD2-RIPK2, CCF4 ratio; inhibition, % at 4.98 µM; 360,000 tested, 0.38% active; AID 624267; in the data active = inhibition above about 21%
LANA-H2A inh: blocks KSHV LANA binding to histone H2A/H2B; Q9QR71; cell-free LANA-H2A/H2B peptide, fluorescence polarization; inhibition, % (concentration not given with the values); 320,000 tested, 0.6% active; AID 2629; in the data active = inhibition mostly above about 10%, no sharp cut-off; inactive = mostly below about 6.7%
Rtt109 Vps75: blocks Candida albicans Rtt109/Vps75 acetyltransferase activity; Q5AAJ8; purified Rtt109/Vps75, ThioGlo CoA-SH fluorescence, 4 h; inhibition, % at 34.9 µM; 330,000 tested, 0.16% active; AID 540336;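 active = inhibition of at least 50% in every replicate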
TLR4 MyD88 comp: blocks binding of human TLR4 to MyD88; 200,000 tested, 0.18% active; AID 861; HeLa CL3-4 TLR4/MyD88 BLA complementation, FRET ratio; inhibition, % at 8.4 µM; in the data active = inhibition above about 25%
HTR2A ag: mouse HTR2A agonism via beta-arrestin recruitment. P35363. CHO-K1 mHTR2A beta-arrestin complementation, luminescence; percent of 30 µM serotonin response. activation, % at 7.6 µM. 360,000 tested, 0.66% active;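 active = activation above a run cutoff, the mean activation of all tested compounds plus 3 SD, cut at about 14% in these data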
OPRM1 ag: counter-screen for mouse HTR2A agonists: human mu opioid receptor agonists; shares compounds with HTR2A ag; U2OS OPRM1 beta-arrestin PathHunter, luminescence; DMSO 0%, DAMGO 9.3 µM 100%; AID 624380; activation, % at 9.3 µM; 2,300 tested, 5.3% active;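 active = mean activation above the mean of DMSO-only wells plus 3 SD, cut at about 0.5% in these data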
Target sequence (P35372 whole entry, looked up): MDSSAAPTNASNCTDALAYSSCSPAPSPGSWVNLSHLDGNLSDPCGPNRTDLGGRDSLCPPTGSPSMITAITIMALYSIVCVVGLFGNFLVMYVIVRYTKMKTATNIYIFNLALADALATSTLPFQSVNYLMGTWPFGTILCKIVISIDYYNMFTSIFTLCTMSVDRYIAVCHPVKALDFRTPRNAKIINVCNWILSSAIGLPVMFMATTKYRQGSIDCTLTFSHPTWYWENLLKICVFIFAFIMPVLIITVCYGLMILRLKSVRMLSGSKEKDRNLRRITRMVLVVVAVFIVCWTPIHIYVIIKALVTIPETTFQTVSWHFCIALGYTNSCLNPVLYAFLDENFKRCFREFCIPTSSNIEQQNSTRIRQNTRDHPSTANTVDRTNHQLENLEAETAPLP
m5-HT2A ag conf: confirmation of mouse HTR2A serotonin receptor agonists; shares compounds with HTR2A ag; CHO-K1 PathHunter beta-arrestin recruitment, luminescence; DMSO 0%, 30 µM serotonin 100%; activation, % at 7.6 µM; 2,300 tested, 19% active;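 active = mean activation across triplicates above the hit threshold derived in the original primary screen, cut at about 15% in these data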
Of the large screens only hits and unclear results are named; the others gave an inactive call (follow-up assays come after a bar, where shown).

O=C(CN1C(=O)/C(=C/c2ccc(Cl)cc2)SC1=S)NC1C=CS(=O)(=O)C1 (stereo unspecified)	HTR2A ag 15 (no result: TLR4 MyD88 comp) | OPRM1 ag inactive | m5-HT2A ag conf inactive
CC(Sc1ccccc1)C(=O)Nc1cccc(N(C)S(C)(=O)=O)c1 (stereo unspecified)	HTR2A ag 17 | OPRM1 ag inactive | m5-HT2A ag conf inactive
O=c1c2ccccc2c2ccccc2c(=O)n1Nc1ccccc1	HTR2A ag 20 (no result: LANA-H2A inh, Rtt109 Vps75, TLR4 MyD88 comp) | OPRM1 ag inactive | m5-HT2A ag conf inactive
O=C(COC(=O)CNC(=O)c1ccccc1F)NCCNC(=O)COC(=O)CNC(=O)c1ccccc1F	none (no result: TLR4 MyD88 comp)
CC12CCC(C(=O)N(CCCN3CCN(Cc4ccccc4)CC3)C1=O)C2(C)C (stereo unspecified)	none
COc1ccc(CCNC(=O)C2CC(=O)N(c3ccc(C)cc3)C2)cc1 (stereo unspecified)	none (no result: TLR4 MyD88 comp)
O=C(CNC(=O)c1ccccc1F)OCCCOC(=O)CNC(=O)c1ccccc1F	HTR2A ag 15 (no result: TLR4 MyD88 comp) | OPRM1 ag inactive | m5-HT2A ag conf inactive
COc1ccc(-c2n[nH]c(C)c2-c2ccc(Cl)cc2)c(O)c1OC	HTR2A ag 22 | OPRM1 ag inactive | m5-HT2A ag conf inactive
COc1ccc(N2CCN(C(=O)COC(=O)c3ccco3)CC2)cc1	HTR2A ag 15.1 (no result: TLR4 MyD88 comp) | OPRM1 ag inactive | m5-HT2A ag conf inactive
CC(NC(=O)c1ccc2ccccc2n1)c1ccc(Br)cc1 (stereo unspecified)	none (no result: TLR4 MyD88 comp)
CC(C)(C)NS(=O)(=O)c1cc(C(=O)Nc2sccc2C#N)ccc1Cl	HTR2A ag 18.1 | OPRM1 ag inactive | m5-HT2A ag conf 15.2
CCc1nc2c(OCc3ccc(F)cc3)cccn2c1N(C)C(=O)c1ccc(C)cc1	none (no result: TLR9-MyD88 inh, LANA-H2A inh, Rtt109 Vps75, TLR4 MyD88 comp)
COc1cc(/C=C/C(=O)OCC(=O)NC(C)c2ccccc2)cc(OC)c1OC (stereo unspecified)	HTR2A ag 15 (no result: TLR4 MyD88 comp) | OPRM1 ag inactive | m5-HT2A ag conf inactive
Cc1cc(NC(=O)COc2cccc([N+](=O)[O-])c2)no1	HTR2A ag 18 (no result: TLR4 MyD88 comp) | OPRM1 ag inactive | m5-HT2A ag conf inactive
Cc1oc(-c2cccc(Cl)c2)nc1CS(=O)(=O)CC(=O)NCCCN1CCOCC1	HTR2A ag 25 (no result: TLR4 MyD88 comp) | OPRM1 ag inactive | m5-HT2A ag conf inactive
C[C@H]1CN([C@@H](C)CO)S(=O)(=O)c2ccc(Br)cc2O[C@@H]1CN(C)S(=O)(=O)c1ccccc1F	none (no result: TLR9-MyD88 inh, LANA-H2A inh, Rtt109 Vps75, TLR4 MyD88 comp)
N#Cc1ccsc1NC(=O)c1cnccn1	none
NCCN1C(=O)S/C(=C\c2ccc3c(c2)OCO3)C1=O	none (no result: TLR4 MyD88 comp)
COC(=O)[C@]1(C)N[C@H](CN(C)C(=O)Nc2ccc(Cl)cc2)[C@@H]2C(=O)N(Cc3ccccc3)C(=O)[C@@H]21	LANA-H2A inh active, HTR2A ag 17.5 (no result: TLR4 MyD88 comp) | OPRM1 ag inactive | m5-HT2A ag conf inactive
CN(C(=O)c1cccc(NC(=O)Cc2ccc(NC(=O)C3CCN(C(=O)C4CCCCC4)CC3)cc2)c1)C1CC1	HTR2A ag 16 (no result: LANA-H2A inh, TLR4 MyD88 comp) | OPRM1 ag 0.7 | m5-HT2A ag conf inactive
C=C(C)c1cccc(C(C)(C)NC(=O)N2CCN(C)CC2)c1	none
COCCC(=O)N1CCC(Oc2ccc(C(=O)NCCSC)cc2)CC1	none (no result: TLR4 MyD88 comp)
c1nc(N2CCN(Cc3ccc4c(c3)OCO4)CC2)c2[nH]cnc2n1	HTR2A ag 20.4 | OPRM1 ag inactive | m5-HT2A ag conf 74.8
COc1cc(C(=O)NCC(=O)OCC(=O)c2ccc[nH]2)cc(OC)c1OC	none
O=C(Nc1ccc2c(c1)C(=O)c1ccccc1-2)c1ccccc1	none (no result: LANA-H2A inh, TLR4 MyD88 comp)
Cc1ccn2cc(CCNS(=O)(=O)c3ccc4c(c3)CCCC4)nc2c1	HTR2A ag 25 | OPRM1 ag inactive | m5-HT2A ag conf inactive
Cc1ccc(NC(=S)NCc2ccc3c(c2)OCO3)cc1	none
Cc1ccnc(NS(=O)(=O)c2ccc(NC(=O)c3snnc3C)cc2)n1	HTR2A ag 14.8 (no result: TLR4 MyD88 comp) | OPRM1 ag inactive | m5-HT2A ag conf inactive
C=CCn1c(SCC(=O)NC2CC2)nnc1-c1ccccn1	none (no result: TLR4 MyD88 comp)
CN(c1ccccc1)S(=O)(=O)c1cccc(C(=O)NCc2ccccc2)c1	none (no result: TLR4 MyD88 comp)
CN(C)C(=O)c1ccc(NC(=O)COC(=O)C2=COCCO2)cc1	HTR2A ag 18 (no result: TLR4 MyD88 comp) | OPRM1 ag inactive | m5-HT2A ag conf inactive
N/C(=N\O)c1ccccc1-n1cccc1	HTR2A ag 15 (no result: LANA-H2A inh) | OPRM1 ag inactive | m5-HT2A ag conf inactive
CCOc1ccc(C(=O)NC(=S)Nc2ccccn2)cc1[N+](=O)[O-]	none
Nc1cc(=O)[nH]c(SCc2csc(-c3ccccc3)n2)n1	HTR2A ag 19 | OPRM1 ag inactive | m5-HT2A ag conf inactive
CCCSc1cc(NCCOC(C)=O)c([N+](=O)[O-])c2nonc12	none
CN(CC(=O)Nc1ccccc1Br)C(=O)c1cc2c(s1)CCCCC2	HTR2A ag 17 (no result: TLR4 MyD88 comp) | OPRM1 ag inactive | m5-HT2A ag conf inactive
CC1CCN(Cc2nnnn2CCCC(=O)NCC(C)(C)N2CCOCC2)CC1	none (no result: TLR4 MyD88 comp)

High-throughput results (PubChem)
